# In PubChem BioAssay (EPA / NIEHS):
# Calls of active or inactive are those of the source. Rule for the calls: active = hit-call score of the fitted dose curve at least 0.9, where 1 is the maximum; inactive = score below 0.9.
# Assay: APR_HepG2_p53Act_24hr: Apredica 24-hour HepG2 Assay for p53 Activation (AID 2282913);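 note: p53 protein immunofluorescence averaged per cell in HepG2 with Hoechst nuclei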
# Settings: high-content imaging, actives raise or lower the signal
# Procedure, shortened: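 Following 24 hr dosing of HepG2 at 0.39–200 uM, the cells undergo formaldehyde fixation, Triton permeabilization and multiplexed antibody labeling that includes p53 (Cy5). Signal from the imaging is referenced to DMSO solvent controls.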
Compound,outcome,AC50
O=[N+]([O-])c1ccc(Oc2ccc(Cl)cc2Cl)cc1,inactive,–
Cn1cc(-c2ccccc2)c(=O)c(-c2cccc(C(F)(F)F)c2)c1,inactive,–
CN(C)c1ccccc1,inactive,–
Oc1ccccc1Cl,inactive,–
C=CCc1ccc2c(c1)OCO2,inactive,–
CCCCCCCCCCCCCN1CC(C)OC(C)C1 (stereo unspecified),–,66.8 µM (active)
Nc1cc(Cl)cc(C(=O)O)c1Cl,inactive,–
Nc1ccc(Cl)cc1N,–,0.944 µM (active)
CC(C)N(Cc1ccccc1)C(=O)C(C)(C)C,inactive,–
ClCCOCCCl,inactive,–
CO[C@@H]1[C@H](OC(=O)NC(=O)CCl)CC[C@]2(CO2)[C@H]1[C@@]1(C)O[C@@H]1CC=C(C)C,inactive,–
CCOc1cccc(C2(N3CCN(c4ccccc4)CC3)CCC(C)CC2)c1 (stereo unspecified),inactive,–
CCC12COCN1COC2,–,86 µM (active)
CS(=O)(=O)NC(=O)c1cc(Oc2ccc(C(F)(F)F)cc2Cl)ccc1[N+](=O)[O-],inactive,–
ClC1=C(Cl)C2(Cl)C3C(Cl)C=CC3C1(Cl)C2(Cl)Cl (stereo unspecified),–,67.9 µM (active)
Cc1ccc([N+](=O)[O-])cc1,inactive,–
O=C(N[C@H](c1ccccc1)[C@@H]1CN2CCC1CC2)c1c(Cl)ccc(C(F)(F)F)c1Cl,–,101 µM (active)
CCCCOC(=O)c1ccccc1C(=O)OCc1ccccc1,inactive,–
O=C1CCCO1,inactive,–
c1ccc(N=Nc2ccccc2)cc1,inactive,–
CN(C)[C@@H]1C(=O)C(C(N)=O)=C(O)[C@@]2(O)C(=O)C3=C(O)c4c(O)cccc4[C@@](C)(O)[C@H]3C[C@@H]12,inactive,–
